Data taken from PubChem BioAssay.
Activity calls are given as the source filed them. No rule for the calls is given here.

system: Aerobactin synthetase IucA (Klebsiella pneumoniae hvKP1); assay: IucA enzyme inhibition, primary screen, biochemical, Spectrum library (AID 1346200); conditions: malachite green pyrophosphate, A620, at 8 µM, active compounds read low;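 also: 100% = wells without compound and 0% = wells lacking enzyme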

SMILES	activity remaining
COc1cc(O)c2c(c1)C(=O)c1cc(C)cc(O)c1C2=O	97.7% (inactive)
C[C@H]1O[C@@H](O[C@H]2[C@@H](O)C[C@H](O[C@H]3[C@@H](O)C[C@H](O[C@H]4CC[C@]5(C)C6C[C@@H](O)[C@]7(C)[C@@H](C8=CC(=O)OC8)CC[C@]7(O)C6CC[C@@H]5C4)O[C@@H]3C)O[C@@H]2C)C[C@H](O)[C@@H]1O (stereo not given in full)	118% (inactive)
C[C@H]1COC2=C1C(=O)C(=O)c1c2ccc2c1CCCC2(C)C	106% (inactive)
CCN(CC)CCOc1ccc2c(c1)C(=O)c1cc(OCCN(CC)CC)ccc1-2	118% (inactive)
S=P(N1CC1)(N1CC1)N1CC1	89.8% (inactive)
NCCCC(O)(P(=O)(O)O)P(=O)(O)O	112% (inactive)
COC(=O)C(O)c1ccccc1 (stereo not given)	108% (inactive)
O=c1c(-c2cc(O)c(O)c(O)c2)coc2cc(O)c(O)c(O)c12	93.2% (inactive)
CC(C)c1nc(N(C)S(C)(=O)=O)nc(-c2ccc(F)cc2)c1/C=C/[C@@H](O)C[C@@H](O)CC(=O)O	124% (inactive)
CC(=O)OCC(=O)[C@@]1(O)CCC2C3CCC4=CC(=O)CC[C@]4(C)C3C(=O)C[C@@]21C (stereo not given in full)	120% (inactive)
O=C1CC[C@]23/C=C/C(=O)NCCCCNCCCNC(=O)/C=C/c4ccc(c2c4)O[C@@H]3C1	117% (inactive)
COc1ccc2c(c1)OC/C(=C/c1ccc(OC)c(OC)c1)C2=O	123% (inactive)
COc1c(CC(=O)c2cc3c(cc2O)OC(C)(C)C(O)C3)ccc2c1C=CC(C)(C)O2 (stereo not given)	96.2% (inactive)
Cn1c(=O)c2c(ncn2CC(O)CO)n(C)c1=O (stereo not given)	104% (inactive)
CC(=O)Oc1cc(-c2coc3cc(OC(C)=O)c(OC(C)=O)c(OC(C)=O)c3c2=O)cc(OC(C)=O)c1OC(C)=O	88.1% (inactive)
O=C(O)c1cc(=O)c2cccc(O)c2[nH]1	97.3% (inactive)
CC1/C(=N/O)C[C@@H]2C[C@H]1C2(C)C (stereo not given in full)	110% (inactive)
CC(C)(Oc1ccc(Cl)cc1)C(=O)O	122% (inactive)
Cc1c(N(C)C)c(=O)n(-c2ccccc2)n1C	123% (inactive)
COC(=O)Nc1nc2ccc(C(=O)c3ccccc3)cc2[nH]1	104% (inactive)
CC(=O)O[C@H]1CC[C@@]2(C)C(=CCC3C2CC[C@@]2(C)C3CC[C@@H]2C(C)CCCC(C)C)C1 (stereo not given in full)	124% (inactive)
CS(=O)(=O)CCCCN=C=S	101% (inactive)
CC(=O)OCC(=O)[C@@]1(O)[C@H](C)CC2C3CCC4=CC(=O)C=C[C@]4(C)[C@@]3(F)[C@@H](O)C[C@@]21C (stereo not given in full)	119% (inactive)
CN(C)CCc1c[nH]c2ccc(Cn3cncn3)cc12	102% (inactive)
CNCCc1ccccn1	114% (inactive)
